# Laboratory results reported in PubChem BioAssay (Tox21).
# Several values for one entry are separate records, joined by “and”; a condition that tells them apart may be missing. Identical values can stand only once. Some compounds were tested as several samples or in several runs, with calls that do not always agree. Activity calls are given as the source filed them. A call without a number means that no potency is given here. Unless noted, the call rests on the fitted dose curve; in most records, active means well fitted curve in the direction sought with a large enough effect in the repeat runs; inconclusive means weak or mixed curves; inactive means no such curve, though single readings can be large; an effect the other way counts as inactive or inconclusive.
# Columns and labels:
# [1] = qHTS assay to test for compound auto fluorescence at 535 nm (green) in HEK293 cells (AID 720680)
# [2] = qHTS assay to test for compound auto fluorescence at 460 nm (blue) in HEK293 cell free culture (AID 720681)
# Outline: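 Blue fluorescence (Ex 405/Em 460 nm, triamterene-equivalent) was read immediately after pin transfer of compound or DMSO into medium (DMEM, 10% FBS) without cells.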
# [3] = qHTS assay to test for compound auto fluorescence at 535 nm (green) in HEK293 cell free culture (AID 720682)
# Outline: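 Each library compound, or DMSO control, is added by pintool to medium alone, comprising DMEM and 10% FBS. Emission at 535 nm following 485 nm excitation is quantified against fluorescein.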
# [4] = qHTS assay to test for compound auto fluorescence at 590 nm (red) in HEK293 cell free culture (AID 720683)
# Outline: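 Red-channel autofluorescence of compounds in culture medium (DMEM, 10% FBS), no cells, measured at 540/590 nm. Rose Bengal sodium is the reference fluorophore for equivalence.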
# [5] = qHTS assay to test for compound auto fluorescence at 590 nm (red) in HepG2 cell free culture (AID 720684)
# Outline: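 Plate contents were MEM with 10% FBS plus test compound or DMSO, no cells. Fluorescence was recorded with 540 nm excitation and 590 nm emission.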
# [6] = qHTS assay to test for compound auto fluorescence at 460 nm (blue) in HepG2 cell free culture (AID 720685)
# Outline: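 Compound (23 nL) or DMSO pinned into cell-free MEM with 10% FBS; blue fluorescence read at 405/460 nm excitation/emission, expressed as auto-fluorescence equivalency to triamterene.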
# [7] = qHTS assay to test for compound auto fluorescence at 535 nm (green) in HepG2 cell free culture (AID 720686)
# [8] = qHTS assay to test for compound auto fluorescence at 460 nm (blue) in HepG2 cells (AID 720687)
# Outline: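 Blue-channel autofluorescence (Ex/Em 405/460 nm, triamterene-equivalent) was measured after 1 hr compound exposure at 37 C, 5% CO2. Cells were HepG2, plated overnight at 37 C in MEM plus 10% FBS.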
# [9] = qHTS assay to identify small molecule antagonists of the glucocorticoid receptor (GR) signaling pathway - cell viability counter screen (AID 720693); further: nearly all actives have a fitted effect of over 55% in size; further: potency means the concentration at half of the fitted maximal effect
# [10] = qHTS assay for identifying genotoxic compounds that show differential cytotoxicity against isogenic chicken DT40 cell lines with known DNA damage response pathways - Rad54/Ku70 mutant cell line (AID 743015); further: nearly all actives have a fitted effect of over 60% in size; further: potency means the concentration at half of the fitted maximal effect
# [11] = qHTS assay to identify small molecule antagonists of the androgen receptor (AR) signaling pathway - cell viability counter screen (AID 743033; further: nearly all actives have a fitted effect of over 45% in size; further: potency means the concentration at half of the fitted maximal effect)
# [12] = qHTS assay to identify small molecule antagonists of the androgen receptor (AR) signaling pathway using the MDA cell line - cell viability counter screen (AID 743041; further: nearly all actives have a fitted effect of over 45% in size; further: potency means the concentration at half of the fitted maximal effect)
# Outline: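 R1881-driven MDA-kb2 AR-luc cells, 3,000/well, were dosed with library compounds for 16 h; cell health came from CellTiter-Fluor fluorescence in the reporter wells.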
# [13] = qHTS assay to identify small molecule antagonists of the thyroid receptor (TR) signaling pathway - cell viability counter screen (AID 743064); further: nearly all actives have a fitted effect of over 50% in size; further: potency means the concentration at half of the fitted maximal effect
# Outline: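 CellTiter-Fluor readout, 30 min at 37 °C/5% CO2, following 23.5 h incubation of GH3.TRE-Luc cells with test compound and 1 nM T3 (final).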
# [14] = molecular target: Glucocorticoid receptor (Homo sapiens) (UniProt P04150); test: qHTS assay to identify small molecule agonists of the glucocorticoid receptor (GR) signaling pathway (AID 720691; active means well fitted activation curve with a large enough effect in the signal ratio in the repeat runs, not every such curve was filed as active; inconclusive means weak or mixed curves, or effect the other way; inactive means no such curve, though single readings can be large or run the other way; the % refers to the signal ratio); conditions: GR-bla HeLa, beta-lactamase reporter ratio, 18 h; activation: at 62.4 µM (top of the series)
# Glucocorticoid receptor (Homo sapiens), sequence (P04150 whole entry, looked up): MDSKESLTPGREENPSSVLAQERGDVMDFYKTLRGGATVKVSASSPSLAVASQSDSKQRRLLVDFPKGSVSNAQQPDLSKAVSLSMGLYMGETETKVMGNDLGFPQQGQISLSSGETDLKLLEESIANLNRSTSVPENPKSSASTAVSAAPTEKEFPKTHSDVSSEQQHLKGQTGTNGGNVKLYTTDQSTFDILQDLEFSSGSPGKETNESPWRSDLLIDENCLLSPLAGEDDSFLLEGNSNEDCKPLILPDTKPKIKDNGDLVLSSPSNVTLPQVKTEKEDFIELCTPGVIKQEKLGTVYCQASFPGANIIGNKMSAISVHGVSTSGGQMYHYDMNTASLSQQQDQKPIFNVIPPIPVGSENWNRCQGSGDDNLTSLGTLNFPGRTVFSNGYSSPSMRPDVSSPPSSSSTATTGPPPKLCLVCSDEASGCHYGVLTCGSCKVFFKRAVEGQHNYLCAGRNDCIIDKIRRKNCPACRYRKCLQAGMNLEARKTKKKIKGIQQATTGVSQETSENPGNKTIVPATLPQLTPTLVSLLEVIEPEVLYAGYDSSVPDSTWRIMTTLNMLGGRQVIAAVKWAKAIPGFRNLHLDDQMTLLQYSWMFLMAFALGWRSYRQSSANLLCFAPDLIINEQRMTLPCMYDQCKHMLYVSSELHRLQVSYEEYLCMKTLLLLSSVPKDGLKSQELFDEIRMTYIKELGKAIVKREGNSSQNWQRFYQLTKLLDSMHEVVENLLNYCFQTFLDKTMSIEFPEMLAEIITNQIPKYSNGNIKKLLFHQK
# Outline: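 GR-bla HeLa cells carrying a GRE-driven beta-lactamase reporter, exposed to compounds for 18 h at 37 C. Reporter activation read as fluorescence after 2 h with LiveBLAzer B/G FRET substrate at room temperature.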
# [15] = qHTS assay for identifying genotoxic compounds that show differential cytotoxicity against isogenic chicken DT40 cell lines with known DNA damage response pathways - wild type cell line (AID 743012); further: nearly all actives have a fitted effect of over 60% in size; further: potency means the concentration at half of the fitted maximal effect
# Outline: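 Wild-type DT40 cells (300/well) exposed to compounds for 40 hours at 37 C/5% CO2. Viability read by CellTiter-Glo luminescence after 30 min at room temperature.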
# [16] = qHTS assay for identifying genotoxic compounds that show differential cytotoxicity against isogenic chicken DT40 cell lines with known DNA damage response pathways - Rev3 mutant cell line (AID 743014); further: nearly all actives have a fitted effect of over 55% in size; further: potency means the concentration at half of the fitted maximal effect
# [17] = molecular target: Androgen receptor (Homo sapiens) (UniProt P10275); test: qHTS assay to identify small molecule antagonists of the androgen receptor (AR) signaling pathway (AID 743035; active means well fitted inhibition curve with a large enough effect in the signal ratio in the repeat runs, not every such curve was filed as active; inconclusive means weak or mixed curves, or effect the other way; inactive means no such curve, though single readings can be large or run the other way; the % refers to the signal ratio; further: potency means the concentration at half of the fitted maximal effect)
# Androgen receptor (Homo sapiens), sequence (P10275 whole entry, looked up): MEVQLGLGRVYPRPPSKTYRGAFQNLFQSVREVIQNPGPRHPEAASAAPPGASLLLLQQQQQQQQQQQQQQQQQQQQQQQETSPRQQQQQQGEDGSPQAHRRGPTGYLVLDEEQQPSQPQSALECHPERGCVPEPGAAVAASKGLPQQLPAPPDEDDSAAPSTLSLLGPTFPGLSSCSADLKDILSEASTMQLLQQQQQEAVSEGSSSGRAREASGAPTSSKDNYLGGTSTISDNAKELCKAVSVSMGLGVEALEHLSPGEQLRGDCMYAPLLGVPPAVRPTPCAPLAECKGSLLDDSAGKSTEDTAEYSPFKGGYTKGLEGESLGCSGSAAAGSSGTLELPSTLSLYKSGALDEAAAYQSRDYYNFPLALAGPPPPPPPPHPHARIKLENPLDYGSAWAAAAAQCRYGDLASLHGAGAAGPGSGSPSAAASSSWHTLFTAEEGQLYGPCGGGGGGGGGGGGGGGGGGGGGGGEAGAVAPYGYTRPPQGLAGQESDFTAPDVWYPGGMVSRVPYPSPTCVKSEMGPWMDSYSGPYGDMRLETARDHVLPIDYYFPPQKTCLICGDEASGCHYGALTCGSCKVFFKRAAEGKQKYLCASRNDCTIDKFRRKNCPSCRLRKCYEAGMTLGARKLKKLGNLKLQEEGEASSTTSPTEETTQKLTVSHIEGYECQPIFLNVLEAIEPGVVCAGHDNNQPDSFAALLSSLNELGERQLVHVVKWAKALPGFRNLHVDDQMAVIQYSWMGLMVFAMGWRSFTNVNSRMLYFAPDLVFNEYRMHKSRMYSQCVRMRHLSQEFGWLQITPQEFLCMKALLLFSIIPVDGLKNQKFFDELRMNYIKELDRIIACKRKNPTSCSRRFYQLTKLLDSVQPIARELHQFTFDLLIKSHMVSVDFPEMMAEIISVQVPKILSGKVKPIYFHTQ
# Outline: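 HEK293 cells stably carrying UAS-beta-lactamase reporter, 2,000/well, given compounds plus R1881 agonist and incubated 16 h at 37C. LiveBLAzer B/G FRET substrate then added for 2 h at room temperature before fluorescence reading.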
# [18] = molecular target: Androgen receptor (Homo sapiens) (UniProt P10275); test: qHTS assay to identify small molecule agonists of the androgen receptor (AR) signaling pathway using the MDA cell line (AID 743040; further: nearly all actives have a fitted effect of over 20% in size)
# Outline: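 After a 5 h incubation at 37C and 0% CO2, MDA-kb2 reporter cells were dosed with compounds in DMSO and kept 16 h under the same conditions. Luciferase activity was then read as luminescence with ONE-Glo.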
# [19] = molecular target: Androgen receptor (Homo sapiens) (UniProt P10275); test: qHTS assay to identify small molecule antagonists of the androgen receptor (AR) signaling pathway using the MDA cell line (AID 743042; further: nearly all actives have a fitted effect of over 55% in size; further: potency means the concentration at half of the fitted maximal effect)
# Outline: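 Antagonist mode: compounds plus R1881 agonist added to MDA-kb2 AR-luc cells, incubated 16 h at 37C. Luciferase reporter luminescence quantified, with multiplexed CellTiter-Fluor readout for cell viability.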
# [20] = molecular target: Glucocorticoid receptor (Homo sapiens) (UniProt P04150); test: qHTS assay to identify small molecule antagonists of the glucocorticoid receptor (GR) signaling pathway (AID 720692; active means well fitted inhibition curve with a large enough effect in the signal ratio in the repeat runs, not every such curve was filed as active; inconclusive means weak or mixed curves, or effect the other way; inactive means no such curve, though single readings can be large or run the other way; the % refers to the signal ratio)
# Outline: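 GR-bla HeLa cells carrying a GRE-driven beta-lactamase reporter received compound after 4 h plating, then dexamethasone (5 nM final). After 18 h at 37C, the FRET substrate was loaded for 2 h at room temperature and fluorescence read.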
smiles,measurement,setting,value
CNC(=O)Oc1cc(C)cc(C(C)C)c1,outcome,[1],inactive
same,Potency,[2],inactive
same,outcome,[3],inactive
same,outcome,[4],inactive
same,outcome,[5],inactive
same,Potency,[6],inactive
same,Potency,[7],inactive
same,Potency,[8],inactive
same,Potency,[9],inactive
same,Potency,[10],inactive
same,Potency,[11],inactive
same,Potency,[12],inactive
same,Potency,[13],inactive
C=CCBr,outcome,[1],inactive
same,Potency,[2],inactive
same,outcome,[3],inactive
same,outcome,[4],inactive
same,Potency,[6],inactive
same,Potency,[7],inactive
same,Potency,[8],inactive
same,Potency,[14],inactive
same,Potency,[15],inactive
same,Potency,[16],inactive
same,Potency,[10],inactive
same,Potency,[11],inactive
same,Potency,[12],inactive
same,Potency,[13],inactive
CC(=O)C(Cl)C(=O)N(C)C (stereo not given),outcome,[1],inactive
same,Potency,[2],inactive
same,outcome,[3],inactive
same,outcome,[4],inactive
same,outcome,[5],inactive
same,Potency,[6],inactive
same,Potency,[7],inactive
same,Potency,[8],inactive
same,Potency,[9],inactive
same,Potency,[16],24.3 µM (active)
same,Potency,[10],61.1 µM (active)
same,Potency,[11],inactive
same,Potency,[12],inactive
same,Potency,[13],inactive
Fc1ccc(C(OCCN2CCN(CCCc3ccccc3)CC2)c2ccc(F)cc2)cc1,outcome,[1],inactive
same,Potency,[2],inactive
same,outcome,[3],inactive
same,outcome,[4],inactive
same,Potency,[6],inactive
same,Potency,[7],inactive
same,Potency,[8],inactive
same,Potency,[9],21.3 µM (active)
same,Potency,[15],2.11 µM (active)
same,Potency,[16],2.11 µM (active)
same,Potency,[10],3.76 µM (active)
same,Potency,[11],21.3 µM (active)
same,Potency,[17],15.1 µM (active)
same,outcome,[18],inactive
same,Potency,[12],21.1 µM (active)
same,Potency,[19],16.8 µM (active)
same,Potency,[13],9.44 µM (active)
CCN1CCC2(CC1)COc1cc3c(cc12)N(C(=O)c1ccc(-c2ccc(-c4nnc(C)o4)cc2C)cc1)CC3,outcome,[1],inactive
same,Potency,[2],inactive
same,outcome,[3],inactive
same,outcome,[4],inactive
same,outcome,[5],inactive
same,Potency,[6],inactive
same,Potency,[7],inactive
same,Potency,[8],inactive
same,Potency,[16],1.42 µM (active)
same,Potency,[10],1 µM (active)
same,Potency,[11],6.38 µM (active)
same,outcome,[18],inactive
same,Potency,[19],63.3 µM (active)
same,Potency,[13],14.2 µM (active)
O=C(Cl)c1ccccc1F,outcome,[1],inactive
same,Potency,[2],inactive
same,outcome,[3],inactive
same,outcome,[4],inactive
same,outcome,[5],inactive
same,Potency,[6],inactive
same,Potency,[7],inactive
same,Potency,[8],inactive
same,Potency,[9],inactive
same,Potency,[15],inactive
same,Potency,[10],inactive
same,Potency,[11],inactive
same,Potency,[12],inactive
O=C(Nc1ccc(F)cc1F)c1cccnc1Oc1cccc(C(F)(F)F)c1,outcome,[1],inactive
same,Potency,[2],inactive
same,outcome,[3],inactive
same,outcome,[4],inactive
same,Potency,[6],inactive
same,Potency,[7],inactive
same,Potency,[8],inactive
same,Potency,[14],inactive
same,Potency,[20],inactive
same,Potency,[9],inactive
same,Potency,[16],inactive
same,Potency,[11],inactive
same,Potency,[12],inactive
same,Potency,[13],inactive
CN(C)C(=S)SSC(=S)N(C)C,outcome,[1],inactive
same,Potency,[2],inactive
same,outcome,[3],inactive
same,Potency,[6],inactive
same,Potency,[7],inactive
same,Potency,[8],inactive
same,activation,[14],-15.4% [inconclusive] (active) and -4.77% [inconclusive] (active)
same,Potency,[9],inactive
same,Potency,[15],47.3 nM (active) and 240 nM (active) and 24.3 nM (active)
same,Potency,[16],106 nM (active) and 107 nM (active) and 19.3 nM (active)
same,Potency,[10],106 nM (active) and 135 nM (active) and 19.3 nM (active)
same,Potency,[11],535 nM (active) and 85.9 nM (active) and 34.7 nM (active)
same,outcome,[18],inactive
same,Potency,[12],393 nM (active) and 269 nM (active) and 154 nM (active)
same,Potency,[19],inactive and 170 nM (active) and 61.1 nM (active)
same,Potency,[13],133 nM (active) and 9.55 µM (active) and 21.7 nM (active)
